Molecules are shown by their SMILES. This is part of a sample that, as a whole, favours compounds with a hit. Of some 83,000 tested, about 20% had one in any assay.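 The test compound was applied at a single concentration to cells in 96-well plates for 48 hours, and percent growth was recorded.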 Values without a mark were called inactive. Active and inactive are the calls of the source. How the source made its calls: active means growth percent below 10; inactive means the rest.

The text below walks through data of PubChem BioAssay (NCI).

Holding throughout (assay): NCI-60 one-dose screen, 48 h (100 = growth as untreated, 0 = no growth, -100 = all killed)
One experiment has as its system HCT-15 colon. As to conditions: 10 µM unless noted.
The next experiment relates to HT29 colon. To be noted: 10 µM unless noted.
Another experiment relates to SNB-75 CNS. To be noted: 10 µM unless noted.
A further experiment relates to SNB-19 CNS. As to conditions: 10 µM unless noted.
The test system of a further experiment is U251 CNS. To be noted: 10 µM unless noted.
A further experiment has as its system PC-3 prostate. As to conditions: 10 µM unless noted.
The next experiment relates to SK-MEL-5 melanoma. As to conditions: 10 µM unless noted.
For the next experiment, the system named is UACC-62 melanoma. As to conditions: 10 µM unless noted.
In the next experiment the test system is LOX IMVI melanoma. As to conditions: 10 µM unless noted.
The next experiment concerns SK-MEL-28 melanoma. To be noted: 10 µM unless noted.
The next experiment deals with SK-MEL-2 melanoma. As to conditions: 10 µM unless noted.
Another experiment relates to EKVX NSCLC. As to conditions: 10 µM.
In a further experiment the test system is SN12C renal. To be noted: 10 µM unless noted.
The next experiment concerns UO-31 renal. To be noted: 10 µM unless noted.
Another experiment relates to TK-10 renal. As to conditions: 10 µM unless noted.
Another experiment deals with ACHN renal. To be noted: 10 µM unless noted.
For a further experiment, the system named is CAKI-1 renal. To be noted: 10 µM unless noted.
A further experiment has as its system A498 renal. To be noted: 10 µM unless noted.
The test system of the next experiment is CCRF-CEM leukemia. As to conditions: 10 µM.
The test system of a further experiment is MOLT-4 leukemia. As to conditions: 10 µM unless noted.

Take `O=C(/C=C/c1ccc(Br)cc1)c1ccccc1`: the growth with HCT-15 colon was 72.5%; with HT29 colon it was 69.8%; in the experiment with SNB-75 CNS, 101%; with SNB-19 CNS it was 86.9%; in the experiment on U251 CNS it was 69%; with PC-3 prostate, 82%. In addition, the growth in the experiment on SK-MEL-5 melanoma is 95.3%; with UACC-62 melanoma, 92.2%; in the experiment on LOX IMVI melanoma it was 59.6%; in the experiment with SK-MEL-28 melanoma, 109%; in the experiment on SK-MEL-2 melanoma it was 103%; with EKVX NSCLC, 109%. The growth in the experiment on SN12C renal is 91.6%; in the experiment on UO-31 renal, 80.3%; in the experiment with TK-10 renal it was 64%; in the experiment on ACHN renal, 100%; in the experiment with CAKI-1 renal it was 101%; in the experiment with A498 renal, 77.4%. The growth in the experiment with CCRF-CEM leukemia was 81.6%; with MOLT-4 leukemia it was 92.3%.

On to `CC1(C)Oc2cc3oc(=O)ccc3cc2C[C@@H]1OCCOS(=O)(=O)c1ccc(C#N)cc1`, for which the growth is 92.7% in the experiment on HCT-15 colon; 97.2% in the experiment on HT29 colon; 93.4% in the experiment with SNB-75 CNS; 96.5% with SNB-19 CNS; 101% in the experiment on U251 CNS; 87.3% in the experiment on PC-3 prostate. Moreover, the growth is 93.6% in the experiment with SK-MEL-5 melanoma; 87.1% in the experiment on UACC-62 melanoma; 97.6% in the experiment on LOX IMVI melanoma; 101% in the experiment with SK-MEL-28 melanoma; 102% in the experiment on SK-MEL-2 melanoma; 107% with EKVX NSCLC. Moreover, the growth is 91.5% in the experiment with SN12C renal; 83.5% with UO-31 renal; 101% in the experiment with TK-10 renal; 95.2% in the experiment with ACHN renal; 86.3% in the experiment with CAKI-1 renal; 79.6% in the experiment on A498 renal. In addition, the growth is 98.6% in the experiment on CCRF-CEM leukemia and 92% in the experiment with MOLT-4 leukemia.

Take `COC(=O)c1ccc2[nH]c(O)c(C(=Nc3ccc(N(C)C(=O)CN4CCN(C)CC4)cc3)c3ccc(C)cc3)c2c1`: the growth in the experiment with HCT-15 colon is -38.5% (active); with HT29 colon, -23.3% (active); in the experiment on SNB-75 CNS it was -26.8% (active); in the experiment with SNB-19 CNS it was -10.6% (active); with U251 CNS, -77.2% (active); in the experiment with PC-3 prostate, -16% (active). The growth in the experiment with SK-MEL-5 melanoma was -73.1% (active); in the experiment with UACC-62 melanoma, -19% (active); with LOX IMVI melanoma, 4.3% (active); in the experiment with SK-MEL-28 melanoma, -8.16% (active); with SK-MEL-2 melanoma, -31.6% (active); in the experiment with EKVX NSCLC it was 23%. The growth is 9.81% (active) in the experiment on SN12C renal; -81.2% (active) in the experiment with UO-31 renal; -82.7% (active) in the experiment with TK-10 renal; -61.1% (active) in the experiment with ACHN renal; -41.6% (active) with CAKI-1 renal; -73.8% (active) in the experiment with A498 renal. The figures for the growth in the experiment with CCRF-CEM leukemia and with MOLT-4 leukemia were 1.57% (active) and -24.6% (active), respectively.

For `C#CCCCCCCC[C@@H]1OC(=O)[C@H]([C@@H](C)CC)NC(=O)[C@H]([C@@H](C)CC)NC(=O)CC(=O)[C@@H]1C`, the growth with HCT-15 colon was 98.2%; in the experiment on HT29 colon, 115%; with SNB-75 CNS, 76.1%; with SNB-19 CNS, 97.7%; with U251 CNS it was 103%; in the experiment with PC-3 prostate, 85.9%. Moreover, the growth is 101% in the experiment on SK-MEL-5 melanoma; 88.7% with UACC-62 melanoma; 92.1% in the experiment with LOX IMVI melanoma; 108% with SK-MEL-28 melanoma; 106% in the experiment with SK-MEL-2 melanoma; 97.8% in the experiment with EKVX NSCLC. In addition, the growth in the experiment on SN12C renal was 98.5%; with UO-31 renal it was 67.3%; with TK-10 renal, 117%; with ACHN renal, 94%; in the experiment on CAKI-1 renal, 71.4%; in the experiment on A498 renal it was 92.7%. Further, the growth in the experiment with CCRF-CEM leukemia is 89.8%; in the experiment with MOLT-4 leukemia, 80.3%.

Turning to `Clc1ccc(N/N=C/c2ccccn2)nc1`, the growth in the experiment on HCT-15 colon was 20.6%; in the experiment on HT29 colon, 27.3%; in the experiment with SNB-75 CNS, 21.7%; in the experiment on SNB-19 CNS, 28.2%; in the experiment with U251 CNS, 18.1%; with PC-3 prostate, 39.3%. For the same molecule, the growth with SK-MEL-5 melanoma is -66.3% (active); with UACC-62 melanoma it was -7.02% (active); in the experiment on LOX IMVI melanoma, -6.42% (active); in the experiment with SK-MEL-28 melanoma, 20%; in the experiment with SK-MEL-2 melanoma, 37.4%; with EKVX NSCLC, 5.55% (active). The growth is 14.4% in the experiment with SN12C renal; -12% (active) in the experiment on UO-31 renal; 26.7% in the experiment with TK-10 renal; 5.14% (active) in the experiment with ACHN renal; 8.53% (active) in the experiment with CAKI-1 renal; -3.65% (active) in the experiment with A498 renal. In addition, the growth is 11.6% in the experiment on CCRF-CEM leukemia and 5.02% (active) in the experiment on MOLT-4 leukemia.

Consider `COc1ccc(OC)c(Cn2cc3c(c2-c2ccccc2)CCc2cnoc2-3)c1`, for which the growth is 45.5% with HCT-15 colon; 30.4% in the experiment on HT29 colon; 55.9% in the experiment with SNB-75 CNS; 65.5% with SNB-19 CNS; 53.4% with U251 CNS; 41.1% with PC-3 prostate. The growth is 40.2% in the experiment with SK-MEL-5 melanoma; 48.1% in the experiment on UACC-62 melanoma; 61.6% in the experiment with LOX IMVI melanoma; 65.9% with SK-MEL-28 melanoma; 74.2% with SK-MEL-2 melanoma; 58.5% with EKVX NSCLC. The growth in the experiment on SN12C renal is 73%; with UO-31 renal, 59%; with TK-10 renal, 86.1%; with ACHN renal, 65.3%; in the experiment on CAKI-1 renal, 28.9%; with A498 renal it was 53.8%. Also, the results for the growth in the experiment on CCRF-CEM leukemia and in the experiment with MOLT-4 leukemia were 48.7% and 47%, respectively.

Regarding `O=S(=O)(O)CCI`, the growth in the experiment on HCT-15 colon was 108%; with HT29 colon, 116%; in the experiment on SNB-75 CNS, 98%; with SNB-19 CNS it was 102%; in the experiment with U251 CNS, 110%; with PC-3 prostate it was 95.7%. The growth was 91.2% with SK-MEL-5 melanoma; 101% in the experiment with UACC-62 melanoma; 97.8% with LOX IMVI melanoma; 113% in the experiment on SK-MEL-28 melanoma; 102% in the experiment with SK-MEL-2 melanoma; 119% in the experiment with EKVX NSCLC. In addition, the growth in the experiment with SN12C renal was 105%; in the experiment with UO-31 renal it was 95.4%; in the experiment with TK-10 renal it was 95.7%; in the experiment on ACHN renal, 112%; in the experiment on CAKI-1 renal, 107%; in the experiment with A498 renal, 90.7%. Further, the growth is 106% in the experiment with CCRF-CEM leukemia and 120% with MOLT-4 leukemia.

As for `O=C(N/N=C/c1ccccc1Cl)c1cccc2ccccc12`, the growth is 102% in the experiment with HCT-15 colon; 105% in the experiment on HT29 colon; 83.1% with SNB-75 CNS; 98.3% with SNB-19 CNS; 98.4% in the experiment on U251 CNS; 99.6% in the experiment with PC-3 prostate. Further, the growth in the experiment with SK-MEL-5 melanoma was 104%; in the experiment with UACC-62 melanoma, 99.8%; with LOX IMVI melanoma, 103%; in the experiment with SK-MEL-28 melanoma it was 95.4%; in the experiment with SK-MEL-2 melanoma it was 108%; in the experiment with EKVX NSCLC, 99.6%. Besides, the growth in the experiment on SN12C renal was 94.9%; in the experiment on UO-31 renal, 91.5%; in the experiment with TK-10 renal, 113%; with ACHN renal, 105%; with CAKI-1 renal, 96.8%; in the experiment with A498 renal it was 85.4%. In addition, the growth with CCRF-CEM leukemia is 88.3%; in the experiment with MOLT-4 leukemia it was 112%.
